Assay outcomes as filed in PubChem BioAssay.
HPGD block: HPGD (human) dehydrogenase inhibition; AID 894; Potency, µM, hits mostly inhibitors; purified HPGD, NADH fluorescence kinetic, PGE2 substrate; hit rate 4.3% among 150,000; active = well fitted inhibition curve with a large enough effect, not every such curve was filed as active; inconclusive = small, poorly fitted or top-dose-only effect, or another doubt; inactive = no such curve, though single readings can be large or run the other way
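NADH formation kinetics: reaction with 30 uM PGE2 and 1 mM NAD+ (final), 20 nM enzyme, Tris-HCl pH 8 with Tween 20, after 15 min compound preincubation at room temperature. Fluorescence change, last versus first of five reads.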
HTT ATP protect: cytoprotection in Huntington HTT-Q103 PC12 cell model. PC12 HTT-Q103 induced, cytoprotection, ATP luminescence, 40 h. Potency, µM (highest dose often 56.4 µM), most hits filed as activators. hit rate 0.14% among 230,000. AID 1471; note: nearly all actives have a fitted effect of over 45% in size
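Compounds were screened for protection of PC12 cells against cell death after tebufenozide induction (100 nM final) of mutant Huntingtin exon 1 (Q103) fused to GFP.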
HttQ103 aggreg: inhibitors of mutant huntingtin aggregate formation in PC12 cells; Potency, µM (doses to about 46.1 µM), actives largely listed as inhibitors; AID 1688; PC12 HttQ103-GFP aggregates, Acumen cytometry, 40 h; hit rate 1.1% among 220,000; note: nearly all actives have a fitted effect of over 60% in size
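PC12/HTTQ103-GFP, ecdysone-inducible; teb 100 nM; cpd qHTS titration; GFP aggregates read on laser cytometer, Ex 488/Em 500-530 nm.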
ALDH1A1 inh: ALDH1A1 (human) enzyme inhibition; Potency, µM (top dose mostly 75.3 µM), usual class: inhibitors; AID 1030; Purified ALDH1A1, NADH fluorescence, propionaldehyde substrate; hit rate 7.3% among 220,000; active = well fitted inhibition curve with a large enough effect, not every such curve was filed as active; inconclusive = small, poorly fitted or top-dose-only effect, or another doubt; inactive = no such curve, though single readings can be large or run the other way
PNC assembly inh: perinucleolar compartment assembly inhibition; hit rate 3.1% among 140,000; PC3M PTB-GFP, PNC prevalence imaging, 16 h; stronger effect = lower value; activity change (PNC), negative = inhibition, % at 10 µM; AID 2417;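 active = readout at or below -70, meaning at least 70% loss of cells showing the perinucleolar compartment, a nuclear body marking cancer cells; inconclusive = readout between -30 and a set limit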
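Compounds are pinned in duplicate onto adhered PC3M cells stably expressing GFP-tagged PTB and incubated 16 h at 37 C. Cells are then fixed, nuclei stained with Hoechst, and PNC-positive cells counted.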
CBFb RUNX1 block: inhibitors of human CBF-beta and RUNX1 interaction; AlphaScreen CBFb-His/RUNX1-biotin binding, biochemical; Potency, µM (top dose mostly 59.8 µM), most hits filed as inhibitors; 230,000 tested, under 10 active
Target sequence (Q01196 whole entry, looked up): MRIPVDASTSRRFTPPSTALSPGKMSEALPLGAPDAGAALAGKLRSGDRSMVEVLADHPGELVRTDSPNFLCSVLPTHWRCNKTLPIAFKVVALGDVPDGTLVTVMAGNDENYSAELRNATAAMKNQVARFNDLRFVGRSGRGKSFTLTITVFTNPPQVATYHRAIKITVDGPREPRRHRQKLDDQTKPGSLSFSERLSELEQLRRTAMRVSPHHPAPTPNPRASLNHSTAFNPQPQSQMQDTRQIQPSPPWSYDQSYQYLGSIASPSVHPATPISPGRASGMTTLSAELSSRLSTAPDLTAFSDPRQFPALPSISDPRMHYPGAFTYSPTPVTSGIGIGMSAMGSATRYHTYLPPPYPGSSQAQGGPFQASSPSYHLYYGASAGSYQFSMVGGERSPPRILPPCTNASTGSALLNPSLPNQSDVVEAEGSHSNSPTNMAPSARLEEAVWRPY
Target sequence (Q13951 whole entry, looked up): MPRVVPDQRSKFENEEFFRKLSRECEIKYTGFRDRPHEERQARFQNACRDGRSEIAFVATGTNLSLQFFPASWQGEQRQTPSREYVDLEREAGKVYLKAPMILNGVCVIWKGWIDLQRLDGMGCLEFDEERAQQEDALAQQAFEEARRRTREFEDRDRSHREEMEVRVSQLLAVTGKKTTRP
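Proteins preincubated together for 20 min at RT before compound addition; 15 min later, nickel and streptavidin beads were added and left 90 min prior to AlphaScreen measurement.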
Of the large screens only hits and unclear results are named; the others gave an inactive call. Rows were chosen to be rich in hits. Some 11% of all compounds tested hit in one or more screens of this group. Unless noted, calls come from the whole dose curve; as a rule, active = well fitted curve in the direction sought with a large enough effect; inconclusive = small, poorly fitted or top-dose-only effect, or another doubt; inactive = no such curve, though single readings can be large; an effect the other way counts as inactive or inconclusive.

CC1=C(/C=C/C(C)=C/C=C/C(C)=C/C=C/C=C(C)/C=C/C=C(C)/C=C/C2=C(C)C(=O)C(O)CC2(C)C)C(C)(C)CC(O)C1=O (configuration not stated)	none (no result: HTT ATP protect, HttQ103 aggreg, PNC assembly inh, CBFb RUNX1 block)
Cc1cc(C)n(CC(O)CN2C(=O)NC(C)(C)C2=O)n1 (configuration not stated)	PNC assembly inh -107
CC(C)(C)c1c2c(c(C(C)(C)C)c3c1OCN(Cc1ccccc1)C3)OCN(Cc1ccccc1)C2	none (no result: HttQ103 aggreg, PNC assembly inh, CBFb RUNX1 block)
O=[N+]([O-])c1ccc(/C=N/NC(=S)Nc2ccc(Cl)cc2Cl)s1	none (no result: HPGD block, ALDH1A1 inh, PNC assembly inh)
O=C(NNC(=S)Nc1cccc(Cl)c1)c1ccccc1OC(F)F	HttQ103 aggreg 11µM, ALDH1A1 inh 25µM (no result: HTT ATP protect)
COC(=O)Cn1c(C)c(C#N)c2ccccc21	PNC assembly inh inconclusive
COc1cc(Cl)c(C)cc1NC(=O)COC(=O)c1cc[n+]([O-])cc1	ALDH1A1 inh 16µM (no result: HPGD block, PNC assembly inh)
COc1ccc(C(NC(C)=O)c2ccc3cccnc3c2O)c(OC)c1 (configuration not stated)	HttQ103 aggreg 3.98µM
Cn1ccc(-c2ccccc2)n1	none (no result: HPGD block, PNC assembly inh)
O=C(NC(=S)N1CCN(c2ccccn2)CC1)c1ccccc1	PNC assembly inh -92 (no result: HTT ATP protect)
COc1ccc(-c2nn(CCC(=O)O)cc2/C=C2\SC(N)=NC2=O)cc1OC	HPGD block 3.2µM
COc1ccc(S(=O)(=O)NCCSCc2ccco2)cc1OC	ALDH1A1 inh inconclusive
CCOc1ccc(NCC(=O)Nc2ccc(Cl)cc2C)cc1	ALDH1A1 inh 3.5µM
CC(=O)Nn1cc2c(c1-c1ccccc1)c(=O)n(C)c(=O)n2C	HPGD block inconclusive, ALDH1A1 inh inconclusive, PNC assembly inh -138
CCOC(=O)N/N=C/c1c(C)nn(-c2cccc(C(F)(F)F)c2)c1Cl	PNC assembly inh -83.1
O=C(O)c1cccc(N2C(=O)/C(=C/c3ccc(SCc4ccc(Cl)cc4)o3)SC2=S)c1	HTT ATP protect 20µM, ALDH1A1 inh 25µM, CBFb RUNX1 block inconclusive (no result: HPGD block, PNC assembly inh)
Cc1cccc(CNc2cc(-c3c(C)noc3C)ncn2)c1	none (no result: HPGD block, HttQ103 aggreg, PNC assembly inh, CBFb RUNX1 block)
CCC(CC)=NNc1cccc([N+](=O)[O-])c1	HPGD block inconclusive, ALDH1A1 inh 28µM
COc1ccccc1C(=O)NC(=S)Nc1ccc(NC(=O)c2ccco2)cc1	ALDH1A1 inh 13µM (no result: HPGD block, PNC assembly inh)
O=C(CSc1nc2c([nH]c3ccccc32)c(=O)n1-c1ccccc1)N1CCOCC1	ALDH1A1 inh 2.5µM, PNC assembly inh inconclusive
Cc1nn(C)c(C(=O)NNC(=S)NCc2ccco2)c1Cl	HPGD block 35µM
COC(=O)C1(C(=O)OC)C[C@H]2CON=C2[C@H]1c1ccccc1	none (no result: HttQ103 aggreg, PNC assembly inh)
Cc1nn(CCCC(=O)Nc2sc3c(c2C#N)CCC3)c(C)c1[N+](=O)[O-]	HPGD block 22µM, ALDH1A1 inh 2.5µM
O=S(=O)(NC1CCCCC1)c1ccc(-c2csnn2)s1	HPGD block 14µM
COc1cc(C)c(CNC2CCCCC2)cc1C	none
Cc1sc(NC(=O)C2CCCC2)c(C#N)c1C	HPGD block 10µM, ALDH1A1 inh 14µM, PNC assembly inh inconclusive (no result: HTT ATP protect)
Cc1ccc(N=Nc2c(C)[nH]n(C(N)=S)c2=O)cc1	ALDH1A1 inh inconclusive (no result: HPGD block, HTT ATP protect, PNC assembly inh)
